Among the data in PubChem BioAssay AID1565 (Sanford-Burnham Center for Chemical Genomics, 2009) are inhibition values, retold here.

Among all 290,000 compounds or so, about 3,200 (1.1%) were called active. Only a selection was taken, and actives are over-represented in it overall. Unmarked numbers belong to inactive results. No stated cut-off is given here; in the data, active means inhibition above about 60%; inactive means the rest.

In the experiment the target is Phosphoethanolamine/phosphocholine phosphatase (Homo sapiens) (UniProt Q8TCT1). Nature of the experiment: PubChem AID 1565. Particulars: recombinant PHOSPHO1, absorbance phosphatase assay; at 13.3 µM; stronger effect = higher value.
Phosphoethanolamine/phosphocholine phosphatase (Homo sapiens), sequence (Q8TCT1 whole entry, looked up): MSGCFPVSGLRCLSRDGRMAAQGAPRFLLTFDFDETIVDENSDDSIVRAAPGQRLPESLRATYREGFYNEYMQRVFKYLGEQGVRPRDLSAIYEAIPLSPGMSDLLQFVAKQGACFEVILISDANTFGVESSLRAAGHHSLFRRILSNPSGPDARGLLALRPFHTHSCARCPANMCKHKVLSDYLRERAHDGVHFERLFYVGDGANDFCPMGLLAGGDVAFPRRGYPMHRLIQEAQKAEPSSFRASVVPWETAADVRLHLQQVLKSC
In general, inhibition refers to the drop in the measured response relative to a control, in per cent. For the compound `Cc1ccc(CNC(=O)CN2CCN(Cc3ccc(Cl)cc3)C2=O)cc1`, the inhibition is 4.8%.

On to `CCn1c(SCC(=O)c2ccc(Cl)s2)nnc1-c1cccs1`, for which the inhibition is 31.9%.

For the compound `O=c1c(-c2ccccc2Cl)c[nH]n1-c1ccccc1`, the inhibition was 31.3%.

As to `S=c1[nH]cc(-c2ccc(Cl)cc2)n1-c1ccccc1`, the inhibition was 69.5% (active).

On to `COc1ccc(Cc2n[nH]c(=S)n2NC(=O)Nc2ccc(C)cc2)cc1`, for which the inhibition was 36.2%.

Regarding `CCc1ccc(N(C(=O)c2csnn2)C(C(=O)NC2CCCCC2)c2ccncc2)cc1` (stereo unspecified), the inhibition is 41.6%.

In the case of `COC(=O)[C@@H](Cc1ccccc1)NC(=O)NCCc1ccccc1`, the inhibition was 34%.

In the case of `CC(=O)Nc1cccc(/C(C)=N/NC(=O)c2ccccc2Cl)c1`, the inhibition is 16.2%.

Take `Cc1cc(NC(=O)CSc2nc3cc(Cl)ccc3c(=O)n2Cc2ccco2)no1`: the inhibition was 12.3%.

`Cc1c(NC(=O)c2coc(=O)c(Br)c2)c(=O)n(-c2ccccc2)n1C`: the inhibition is -69.6%.

As for `C=CCn1c(CNC(=O)c2ccco2)nnc1SCC(=O)c1ccc(OC)cc1`, the inhibition was 32.2%.

For `CC(C)(C)c1ccc(/C=C/C(=O)NCCCn2ccnc2)cc1`, the inhibition was 33.7%.

`Cc1nn(CCCC(=O)NCc2ccccc2Cl)c(=O)c2nccn12`: the inhibition was 35.7%.

Regarding `CCCCNC(=O)c1cn(CC)c2cc(N3CCN(C(=O)c4ccco4)CC3)c(F)cc2c1=O`, the inhibition is 12.7%.

`Cc1cc2nnc(SCC(=O)N3CCN(c4ccccc4)CC3)n2c(N)n1`: the inhibition was 40.7%.

On to `c1ccc(Cc2nn3c(Cn4cnc5ccccc54)nnc3s2)cc1`, for which the inhibition was 45.1%.

With `Oc1c(C(c2ccccn2)N2CCOCC2)ccc2cccnc12` (stereo unspecified), the inhibition was 92.7% (active).

As to `Cc1ccc(OCc2n[nH]c(=S)n2-c2ccccc2)cc1`, the inhibition is 60.9% (active).

For `O=C(NNC(=S)Nc1ccc(F)cc1)[C@H]1C[C@@H]1c1ccccc1`, the inhibition was 76.8% (active).

For `COc1ccccc1C(=O)Nc1ccnn1C1CCN(Cc2cnn(C)c2)CC1`, the inhibition is 38.1%.

As for `O=C(Nc1ccc(C(=O)NCc2ccccc2Cl)cc1)C1=CSCCO1`, the inhibition is 37.5%.

As for `Cc1ccc(OCC(=O)NC(C)c2ccccc2)cc1C` (stereo unspecified), the inhibition was -16.6%.

Regarding `COC(=O)c1ccc(NC(=O)CSc2nnc(-c3ccncc3)n2C)cc1`, the inhibition was -5.5%.

As for `O=C(Nc1cccc(F)c1)N1C2CCC1CC(O)(c1cccnc1)C2` (stereo unspecified), the inhibition was 61.5% (active).

As for `COc1cc(CN2CCC(n3nccc3NC(=O)CCCc3ccccc3)CC2)ccc1O`, the inhibition is -5%.

`COc1ccc(OC)c(NC(=O)Cc2cccs2)c1`: the inhibition was 3.8%.

Take `C/C(=C\c1ccco1)C1Nc2cccc3cccc(c23)N1`: the inhibition was 94% (active).

Consider `O=C(NCCOc1cccnc1)c1ccc(OC2CCN(Cc3ccccn3)CC2)cc1`, for which the inhibition was 13.7%.

Regarding `CCc1nnc(NC(=O)CSCc2cc(=O)n3cc(C)sc3n2)s1`, the inhibition is 6.8%.

Turning to `COc1cc2[nH]c(=S)n(Cc3ccc(C)o3)c(=O)c2cc1OC`, the inhibition was 69.6% (active).

In the case of `O=C(CSc1nnnn1C1CCCC1)N1CCCCC1`, the inhibition is 30.7%.

As for `CNC(=O)c1ccc(NC(=O)c2cccc(C(F)(F)F)c2)cc1`, the inhibition was 47.6%.

In the case of `Cc1cccc(NC(=O)c2sc3nc4c(c(-c5ccco5)c3c2N)CCC4)c1`, the inhibition was 67.5% (active).

As for `Cc1ccc(C)c(NC(=O)NNC(=O)c2ccc3ccccc3c2O)c1`, the inhibition is 6.1%.

For the compound `O=C(Nc1nccs1)C1CCCN1S(=O)(=O)c1cccc2cccnc12` (stereo unspecified), the inhibition was 2.7%.

As for `COc1ccc(CCNC(=O)COC(=O)c2ccc[nH]c2=O)cc1`, the inhibition is 0.3%.

For the compound `Cc1onc(-c2ccccc2)c1C(=O)NNC(=S)NC(=O)c1ccc(F)cc1`, the inhibition is -4.5%.

On to `Cc1ccc(C(=O)N(CC(=O)NC2CCCC2)c2ccc(F)cc2)s1`, for which the inhibition is 40.5%.

On to `CCc1ccc(-c2nc(SCC(=O)NC3CCCC3)n[nH]2)cc1`, for which the inhibition is 19.2%.

As to `Cc1[nH]c(C)c(S(=O)(=O)N2CCN(c3cccc(C(F)(F)F)c3)CC2)c1C(=O)N1CCCCC1`, the inhibition is 42.6%.

Take `CCCSc1nc2sc3c(c2c(=O)n1-c1ccc(OC)cc1)CCN(C)C3`: the inhibition is 31.6%.

`S=C(c1ccccc1)N1CCCC1`: the inhibition is 29%.

On to `Cc1cccc(NC(=O)c2cccc(C(F)(F)F)c2)c1`, for which the inhibition was 66.2% (active).

With `CCc1ccc(NC(=O)C(=O)NNC(=O)c2cccs2)cc1`, the inhibition was 44.9%.

In the case of `Cn1c(-c2ccc(F)cc2)cnc1SCC(=O)NNC(=O)Cc1ccccc1`, the inhibition is 10.2%.

For the compound `COc1ccc(N(C)C(=O)C2CCN(S(=O)(=O)c3cccc4nsnc34)CC2)cc1`, the inhibition is 6.8%.

Turning to `CC(=O)N1c2ccc(S(=O)(=O)N3CCCC(C(=O)Nc4ccc(C)cc4C)C3)cc2CC1C` (stereo unspecified), the inhibition was 25.4%.

For the compound `COc1cccc(CNS(=O)(=O)c2cc3c(cc2C)n(C)c(=O)c(=O)n3C)c1`, the inhibition was -3.5%.

`Cc1c(CCC(=O)O)c(=O)oc2cc(OCc3ccc(Br)cc3)ccc12`: the inhibition was 4.7%.

Take `COCCCC1CCN(C(=O)C2CCC(=O)N(C3CCCCCC3)C2)CC1` (stereo unspecified): the inhibition was 26.5%.

Turning to `CSCC[C@H](NC(=O)N1CCn2c1nc1ccccc12)C(=O)NC1CCCCC1`, the inhibition was 35.5%.

`CCOC(=O)c1sc(NC(=O)c2ccncc2)nc1C`: the inhibition was -5.8%.

For the compound `Cc1ccc(N2C(=O)CC(Sc3ncn[nH]3)C2=O)cc1` (stereo unspecified), the inhibition is 105% (active).

`CCOC(=O)Cc1csc(NC(=O)CSc2nnc(-c3cccnc3)n2Cc2ccco2)n1`: the inhibition was 17.3%.

`CS(=O)(=O)c1sc2nc(-c3ccccc3)cc(-c3ccccc3)c2c1N`: the inhibition was 94.5% (active).

For `CC(=O)OC(COc1ccc(F)cc1)Cn1cnc2ccccc21` (stereo unspecified), the inhibition was 43.9%.

Take `CC(=O)c1cc(C#N)c(SCC(=O)Nc2nccs2)nc1C`: the inhibition is 28.8%.

Regarding `CCOC(=O)C1(CCOC)CCN(Cc2cc3ccccc3s2)CC1`, the inhibition is 3.1%.

With `CN(NS(=O)(=O)c1cccs1)c1ncc(C(F)(F)F)cc1Cl`, the inhibition is 33.5%.

On to `C=CCn1c(SCC(=O)Nc2nc3ccccc3s2)nnc1-c1ccccc1O`, for which the inhibition was -17.5%.

Regarding `COC(=O)c1ccccc1SC1CC(=O)N(c2cccc(C)c2)C1=O` (stereo unspecified), the inhibition is -11.7%.
